Source: ChEMBL document CHEMBL4888484, “Replenishing the malaria drug discovery pipeline: Screening and hit evaluation of the MMV Hit Generation Library 1 (HGL1) against asexual blood stage Plasmodium falciparum ,using a nano luciferase reporter read-out” (2022)
Among all 4,800 compounds or so, about 420 (8.8%) showed an effect of 50% or more. This excerpt belongs to a sample that is enriched for strong results.

These molecules were tested on Plasmodium falciparum (assay: Confirmatory screen in NF54 nanoGlo assay, in single point, at 2uM, 72h). Details: timepoint 72 hour.
Assay type: functional, Erythrocyte

| Structure (SMILES) | % Inhibition [%] |
| --- | --- |
| O=C1CN(C(=O)Cc2c(F)cccc2Cl)C2(CCCC2)CN1 | -11 |
| Cc1ccc(C(=O)N2CC(n3cnnc3C)C2)cc1F | -19 |
| Cc1cc(-n2nnc3ccccc32)nc(C)n1 | 4 |
| CCCC[C@H](Oc1ccc(C(C)(C)CC)cc1C(C)(C)CC)C(=O)Nc1ccc(NC(=O)C(F)(F)C(F)(F)C(F)(F)F)c(O)c1 | 30 |
| COc1ccc(Cl)cc1C(=O)Nc1cc(C2CC2)nn1-c1nc(C)cc(=O)[nH]1 | 66 |
| O=c1[nH]c2cc3c(cc2c(=O)n1Cc1nc(-c2ccc(Cl)cc2)no1)OCO3 | -1 |
| CC(C)c1cc(=O)[nH]c(-n2nc(C3CC3)cc2NC(=O)Cc2ccc(Cl)cc2)n1 | 69 |
| CC(C)c1nc(C2CN(C(=O)Nc3ccc(F)c(Cl)c3)C2)n(C)n1 | 4 |
| O=C(NC1CCN(Cc2ccccc2)CC1)c1cn[nH]c1-c1ccccc1 | -3 |
| Cc1c(N=C2NC3(CCCCC3)Cc3ccccc32)c(=O)n(C)n1-c1ccccc1 | -1 |
| C=CCCCNc1ccc(C(N)=O)c(F)c1 | -1 |
| CCOC[C@@H](O)CN(Cc1c(C)nn(-c2ccccc2)c1Oc1cccc(C)c1)C1CC1 | 10 |
| Cc1ccccc1[C@H]1CCN(c2ccc(NC(=O)c3ccc(F)cc3)c(C(=O)O)c2)C1 | -11 |
| CCOc1ccccc1NC(=O)Cc1c(C)nc2nc(-c3cccnc3)nn2c1C | 0 |
| COc1ccc(CCc2nnc(NC(=O)Cc3c(C)noc3C)[nH]2)cc1OC | 15 |
| Cc1ccc(O)c(CNc2ccc3c(c2)OCC3(C)C)n1 | -7 |
| CC(C)n1ccc(CN2CCC[C@H](c3cc(C(F)(F)F)[nH]n3)C2)n1 | -9 |
| COc1ccc(C(=O)N2c3ncnn3C(c3ccccc3)CC2c2ccc(C)cc2)cc1OC (stereo not given) | 78 |
| O=C(Cc1c[nH]c2ccccc12)Nc1ccc(Cl)c2ncccc12 | 5 |
| O=C1NCCCc2nn(Cc3cc(F)ccc3Br)cc21 | -12 |
| c1cncc(CN2CCN(C3CCCCCC3)CC2)c1 | 3 |
| CC1=CCN(C(=O)Nc2nccs2)CC1 | 7 |
| N#Cc1cc(S(=O)(=O)NCCN(C2CC2)S(=O)(=O)c2ccc(Cl)c(C#N)c2)ccc1Cl | 75 |
| Cc1ccc(Cc2nn3c(C4CCN(S(C)(=O)=O)CC4)nnc3s2)cc1C | -8 |
| O=C(COc1ccc(Cl)cc1)N1CC(n2cnnc2C2CC2)C1 | -7 |

| Structure (SMILES) | % Inhibition [%] |
| --- | --- |
| Cc1ccc(CNC2CCN(C)CC2)c(OCc2ccco2)c1 | -3 |
| COc1ccc(N2CCN(Cc3cc(-c4ccc(Cl)cc4)no3)CC2)cc1 | -22 |
| COc1cccc(-c2cc3c(N4CC=C(c5ccccc5)CC4)nccn3n2)c1 | -2 |
| COC[C@H](NC(=O)c1cccc(F)c1Cl)C(N)=O | -8 |
| Cc1cccc(C)c1NC(=O)c1cc(-c2cccc3ccccc23)[nH]n1 | 2 |
| CCOc1ccc(-n2c(CN3CCN(C(=O)c4ccco4)CC3)nc3ccccc3c2=O)cc1 | 3 |
| CCOC(=O)N1CCN(c2nccn3nc(-c4ccc(OC)c(OC)c4)cc23)CC1 | -6 |
| CC(C)CC(=O)N=c1nc(S)ss1 | -4 |
| CCCN1C(=O)c2ccccc2N2C(=O)CC[C@@]12C(=O)Nc1ccc(OC)cc1 | 92 |
| CC(C)(C)OCCON=C(N)c1cccs1 | 10 |
| COC(=O)COc1nonc1-c1ccccc1 | 7 |
| NC1CC(NCCc2cccc3cccnc23)c2ccccc21 (stereo not given) | 43 |
| COc1cc(C(=O)Nc2[nH]c(=O)ncc2F)ccc1Cl | 81 |
| CCCn1nc(-n2cnnc2)c(NC(=O)c2ccc3c(c2)OCO3)c1C | -4 |
| Cc1ccc(C)n1-c1ccc(Cl)c(C(=O)NC[C@H]2COCCO2)c1 | -4 |
| COc1ccc(C2=CN(CC(=O)c3ccc(Cl)cc3)C3=CCCCCN23)cc1 | 47 |
| CCC(=O)Nc1nc2c(OC)cc(NS(=O)(=O)c3c(C)noc3C)cc2s1 | -4 |
| CC1NC2(C(=O)N(Cc3ccc(F)cc3)c3ccccc32)C2C(=O)N(c3cccc4ccccc34)C(=O)C12 (stereo not given) | 4 |
| Cc1ccc(Cc2nc(N3CCCN(C(=O)CCc4ccccc4)CC3)c3cnn(-c4ccccc4)c3n2)cc1 | 1 |
| CC[n+]1c(C)n(C2CCCCC2)c2ccc(C(=O)OC)cc21 | 0 |
| COc1ccc2nc(O)c(C(=O)Nc3ccc4c(c3F)CCNC4)cc2c1 | 99 |
| O=S(=O)(Nc1cccc2cccnc12)c1cccs1 | 60 |
| O=C(NC1CCN(Cc2ccccc2)CC1)c1cnn2c(-c3ccc4c(c3)OCO4)ccnc12 | 3 |
| COc1cccc([C@H]2CC(=O)Nc3c2cnn3C)c1 | -8 |
| CCc1ccc(/C=C/c2c[nH]c3ccccc23)[n+](CC)c1 | 89 |

| Structure (SMILES) | % Inhibition [%] |
| --- | --- |
| CC(C)(C)c1ccc(-c2ccc(C(=O)NCC3(O)CCOCC3)o2)cc1 | 0 |
| c1ccc(-c2cn[nH]c2N2CCNCC2)cc1 | -7 |
| Cc1ccc(NC(=O)Cn2c(=O)n(Cc3ccco3)c(=O)c3ccccc32)c(C)c1 | -12 |
| O=C1NC(=O)C2(CCN(C(=O)C3CC4CCC3C4)CC2)N1 (stereo not given) | -7 |
| Cc1cc(-c2cc(O)cc(CC[C@H]3CCCCN3)c2)ccn1 | 79 |
| COc1ccc2cccc(NC(=O)c3cc(-c4cc(OC)c(OC)c(OC)c4)n[nH]3)c2n1 | 64 |
| CCOC(=O)Oc1c(OC)cc(C(=O)Nc2ccc3c(c2)sc(=O)n3C)cc1OC | 6 |
| O=C(CCn1ncc2c(Cl)cccc21)NCC1CCCC1 | -9 |
| CCc1cccc(NC(=O)Cn2ccc3ccc(-c4nnc(C)o4)cc32)c1 | 81 |
| CNC[C@H]1CCCN1C(=O)c1ccc(-c2noc(C(F)(F)F)n2)cc1 | 29 |
| CCOC(=O)c1ncn(C2CCN(C(=O)c3cccc(Cn4ccnc4)c3)CC2)c1N | -3 |
| N#Cc1ccc(S(=O)(=O)N2C3CCC2CC(O)C3)o1 (stereo not given) | -11 |
| CNC(=O)COc1c(Cl)ccc(Cl)c1Br | 0 |
| O=C(CCn1nc(-c2ccc(Br)cc2)ccc1=O)NCc1ccc2c(c1)OCO2 | -4 |
| COCc1c(Br)c(C)nc(O)c1C#N | -8 |
| C=CCN1C(=O)OC(C)(CCC=C(C)C)C1(C)O (stereo not given) | 9 |
| COc1ccc(-c2noc(Cn3c(=O)c4ccccc4n(CC(=O)Nc4cc(C)ccc4C)c3=O)n2)cc1 | 0 |
| CC(C)(NCc1ccccc1Cl)C(=O)O | 4 |
| Cc1noc([C@H](C)S(=O)(=O)Cc2cc(C)on2)n1 | 0 |
| CCc1nc2cc(-c3noc(Cc4ccc(Cl)cc4)n3)ccc2o1 | -5 |
| COc1cc(Br)ccc1C1NC(=O)C2COCCN21 (stereo not given) | 7 |
| Cc1cc(OC[C@@H](O)CNC(C)(C)CC(C)(C)C)cc(C)c1Cl | 67 |
| Cc1cnc(C(=O)N2CCC[C@H]2c2nc(C3CCOCC3)no2)cn1 | 0 |
| COc1ccc(Cl)cc1S(=O)(=O)c1cnc(N2CCOCC2)nc1N | -2 |
| Cc1cc(NC(=O)c2occc2-c2ccccc2)sn1 | -2 |

| Structure (SMILES) | % Inhibition [%] |
| --- | --- |
| O=C(NC1CC1)c1nc(C(=O)N2CCN(c3ccccn3)CC2)cs1 | -1 |
| Cn1c(=O)c2c(ncn2CC(=O)N(Cc2ccccc2)C2CC2)n(C)c1=O | -4 |
| Cc1ccccc1C(=O)NCC(=O)NCCc1c[nH]c2ccccc12 | -7 |
| CCn1ccnc1C(=O)Nc1ccc(OC)nc1 | -6 |
| CC(=O)c1ccc(NC(=O)Cn2c(-c3ccccc3)nc(C)cc2=O)cc1 | 4 |
| Clc1ccc(COc2ccc(CNC3CCCCC3)cc2Br)cc1 | -4 |
| c1ccc2oc(-c3ccnc4nncn34)cc2c1 | -7 |
| CC(=O)Nc1ccc(-c2cn3c4ccccc4ccc3[n+]2C)cc1 | 76 |
| CC[C@@H](CO)NC(=O)Nc1ccc(Cl)cc1 | 6 |
| CC(O)CC(C)(C)CNC1CCCc2occc21 (stereo not given) | -12 |
| CC[C@H]1C(=O)NCCN1C(=O)c1cc(C)n[nH]1 | 7 |
| Cc1cccc(CC(=O)N[C@@H](C)CCC(=O)O)c1 | 4 |
| CN(Cc1ccccc1)c1nc2ncn(CC(=O)NC3CCCCC3)c(=O)c2s1 | -17 |
| CCCC(=O)N1CCN(c2c(C)n(-c3ccccc3)c(=O)n(C)c2=O)CC1 | 2 |
| COc1cc(C)c2[nH]c3c(c(=O)c2c1)CN(CC(=O)Nc1ccc(C)c(F)c1)CC3 | 0 |
| CC(C)Cc1cc(C(=O)N2CCc3c(C#N)cccc32)cc(O)n1 | -8 |
| CC(C)(C)NC(=O)N[C@H]1COc2c1ccc(Cl)c2Cl | -3 |
| CN1CCN(C2(CNc3ccnc4ccccc34)CCCC2)CC1 | 91 |
| Cc1nc(Cn2nnc(NC(=O)c3cccc(F)c3)c2C)no1 | 1 |
| CC(C)(C)C(=O)Nc1cc(Br)c(O)c(Br)c1 | 3 |
| O=C(Nc1ccc(Cl)cc1)c1cccc(N2C(=O)C3CCC(c4ccccc4)CC3C2=O)c1 (stereo not given) | -5 |
| c1ccc(-c2nc(C[n+]3ccc4c(c3)CCCC4)cs2)cc1 | 57 |
| Cc1nn(Cc2ccccc2)c2c1C(c1cccc(Cl)c1Cl)c1c(C)nn(Cc3ccccc3)c1O2 | 9 |
| NCc1ccc(O)c(Br)c1 | 2 |
| COc1nc(-c2cccc(C(=O)NCC3CCOCC3)c2)ncc1F | 66 |
